# HCMV inh: qHTS Assay for inhibitors of the human cytomegalovirus (HCMV); HFF cells, HCMV-luciferase reporter, 72 h; stronger effect = lower value; activity change, negative = inhibition, % at 57.5 µM; actives 4.5% (n = 410,000); AID 1259415, 2018; in the data active means activity change below about -60%; inconclusive means no clear call, values can overlap the other calls; inactive means above about -39%; further: on the % scale 0 is the no-effect control and ±100 the full control effect
#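 After 16 h attachment at 37C, HFF cells received test compound and HCMV-luciferase (1 PFU/cell); reporter luminescence read 72 h later, data normalized against buffer-only and known inhibitor Salinomycin.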
# HCV inh: qHTS Assay for Inhibitors of Hepatitis C Virus (HCV) | Huh7.5.1 HCVcc-Cre infection, luciferase reporter, 44 h | actives 3.4% (n = 340,000) | Potency, µM (highest dose often 41.8 µM), for inactives: at the top dose activity change, negative = inhibition, usual class: inhibitors; further: potency means the concentration at half of the fitted maximal effect; on the % scale 0 is the no-effect control and ±100 the full control effect
#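 After 44 h co-culture of compound, cells and HCVcc-Cre (~0.5 moi), substrate is added for 15 min at room temperature and luciferase measured over 15 sec. Cells were seeded at 1,000/well and pre-cultured 4 h.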
# Pf growth 96h: Primary qHTS for delayed death inhibitors of the malarial parasite plastid, 96 hour incubation. AID 504834, 2011. Potency, µM (series often up to 28.7 µM), inactives show at the highest dose activity change, negative = inhibition, most hits filed as inhibitors. P. falciparum luciferase reporter growth, 96 h. actives 6.9% (n = 320,000); further: potency means the concentration at half of the fitted maximal effect; on the % scale 0 is the no-effect control and ±100 the full control effect
#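 Readout is luminescence from an integrated firefly luciferase in P. falciparum. Red cells, 2% hematocrit and 0.05% parasitemia final, were cultured with compound through two parasite generations (96 hours) at 37 C, 5% CO2.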
# Shiga inhibitor: A qHTS for Small Molecule Inhibitors of Shiga Toxin | Vero cells, Shiga toxin protein synthesis inhibition reporter | inhibition, % at 38.7 µM | actives 9.2% (n = 290,000); in the data active means inhibition mostly above about 28%, no sharp cut-off; inactive means mostly below about 43%; further: 0% is about no effect
# CHX counter: Cycloheximide Counterscreen for Small Molecule Inhibitors of Shiga Toxin. cell reporter, cycloheximide protein synthesis inhibition counterscreen. actives 12% (n = 300,000). max response, %; in the data active means max response mostly above about 13%, no sharp cut-off; inactive means mostly below about 14%; further: read at 38.3 µM for the half of the compounds with a filed dose; 0% is about no effect
# Pf growth 48h: Primary qHTS for delayed death inhibitors of the malarial parasite plastid, 48 hour incubation; P. falciparum luciferase growth in erythrocytes, 48 h; actives 5.9% (n = 310,000); AID 504832, 2011; Potency, µM (titrated, usually from 28.7 µM), without a hit: at the highest dose activity change, negative = inhibition, actives largely listed as inhibitors; further: potency means the concentration at half of the fitted maximal effect; on the % scale 0 is the no-effect control and ±100 the full control effect
#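 Here the parasites carry a stable luciferase gene and grow inside erythrocytes in Albumax-based RPMI medium with compound for one erythrocytic cycle. Activity is scored as loss of luminescent signal.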
# * hit, by the source's call; i = inactive; ? = inconclusive; · = not tested or not shown; [ ] = another dose, or the depositor's remark. Hits are enriched below; roughly 21% of the tested compounds scored in any of these assays. Unless noted, the call rests on the fitted dose curve; in most records, active means well fitted inhibition curve with a large enough effect; inconclusive means small, poorly fitted or top-dose-only effect, or another doubt; inactive means no such curve, though single readings can be large or run the other way.
SMILES,HCMV inh,HCV inh,Pf growth 96h,Shiga inhibitor,CHX counter,Pf growth 48h
Brc1ccc(-c2ncc(-c3ccccc3)cn2)cc1,64,10%,?,136*,46*,·
CCOc1cc(NC(=O)c2cccs2)c(OCC)cc1NC(=O)c1ccccn1,-31,?,?,9,-2,0%
O=C(Nc1cccc(NC(=O)c2ccc(Cl)cc2Cl)c1)c1cccnc1,20,32µM*,6%,17,10,7%
CN1CCC(Oc2ccc(Sc3ccccc3)cc2)CC1,?,?,32%,63*,68*,76%
C#CCN(C[C@@H]1[C@@H](OC(=O)NCc2ccccc2F)[C@@H](OC(=O)NCc2ccccc2F)Cn2c(=O)ccc(=O)n21)S(=O)(=O)c1ccc(C)cc1,-100*,·,·,·,·,·
C/C(=N\NC(=S)NC1CCCCC1)c1ccccc1,?,1%,?,59,12*,4.1µM*
O=C1NC(=O)N(c2ccccc2)C(=O)/C1=C\c1ccc2c3c(cccc13)CC2,·,-4%,34%,12,2,2%
O=C(O)CCCC(=O)Nc1cccc(-c2nc3ccccc3[nH]2)c1,25,18%,-18%,-14,-3,-4%
COc1ccc(-n2c(Cc3cccn3C)nnc2SCC(=O)NCc2ccccc2Cl)cc1,-8,-25%,12µM*,-9,1,9.3µM*
Nc1[nH]c(C(=O)c2ccc(Br)cc2)c(-c2ccc3ccccc3c2)c1C(=O)NCCc1c[nH]c2ccccc12,2,·,·,·,·,·
O=C(NNS(=O)(=O)c1ccc(F)cc1)c1ccc2c(c1)OCO2,14,13%,-1%,10,-1,4%
CC(=O)Nc1ccc(CN2CCCC(CO)(Cc3ccccc3C)C2)cc1 (stereo not drawn),7,1%,-11%,-8,-1,?
COc1ccc(NC(=O)NC2(C(=O)N3CCCC(C)C3)CCCCC2)cc1 (stereo not drawn),6,11%,17%,16,-6,-1%
COc1ccc(-n2c(=O)c3c4c(sc3n(Cc3c(F)cccc3Cl)c2=O)CN(C(C)=O)CC4)cc1OC,9,·,·,·,·,·
COc1cccc2cc(C(=O)OCC(=O)NCc3ccc4c(c3)OCO4)c(=O)oc12,1,6%,23%,67*,38*,11%
COc1ccccc1N1CCN(C(=O)c2ccc3[nH]c4c(c3c2)CCCC4)CC1,-24,?,12µM*,-5,4,0%
CC(=O)C1=C(O)C(=O)N(C)C1c1ccccc1[N+](=O)[O-] (stereo not drawn),17,8%,4%,21,17*,-13%
COc1ccc(NC2c3ccccc3C(=O)N2c2ccccn2)cc1 (stereo not drawn),-80*,-1%,12µM*,45*,20*,?
CN(Cc1ccccc1)S(=O)(=O)c1ccc(N2CCOCC2)nc1,12,-16%,24%,-4,-4,8%
CCOC(=O)C1CCCN(C(=O)c2ccc3ccccc3c2)CC1 (stereo not drawn),-25,·,·,·,·,·
COc1cc(-c2c(C(C)=O)c(C)nc3c2C(=O)c2ccccc2-3)cc(OC)c1OC,68,2%,4%,-6,-2,9%
CCN(CC)c1ccc(C2NC(=O)NC(C)=C2C(=O)Nc2ccccc2)cc1 (stereo not drawn),-7,-12%,2.6µM*,-5,-2,·
COc1ccc(NC(=O)CN2CCc3ccccc3C2)c(OC)c1,6,-13%,?,-1,13*,1%
CCOC(=O)c1c(C)[nH]c(C(=O)N2CCc3cc(OC)c(OC)cc3C2)c1C,3,11µM*,?,·,·,-23%
COCC(=O)Nc1sc2c(c1C(=O)OC)CCC(C)C2 (stereo not drawn),-8,7.1µM*,·,37,12*,3%
SMILES,HCMV inh,HCV inh,Pf growth 96h,Shiga inhibitor,CHX counter,Pf growth 48h
C=CCCC(=O)Nc1nc(C)c(-c2csc(Nc3ccccc3OC)n2)s1,-12,?,17µM*,-11,-2,9.3µM*
Nc1c(C(=O)CSc2nnnn2-c2ccc(O)cc2)c(=O)[nH]c(=O)n1C1CC1,-6,-1%,?,·,·,37%
Cn1ccc(C(=O)Nc2ccc(Br)cc2Br)n1,32,?,427%,167*,104*,i
COC(=O)c1cc(C(=O)Nc2nc3ccccc3[nH]2)cc([N+](=O)[O-])c1,73,-14%,?,49*,16,?
COc1cccc(NC(=O)CSc2nc3c(c(=O)n2C)SC(C)C3)c1 (stereo not drawn),0,?,9.3µM*,-10,-1,12µM*
CCc1ccccc1NC(=O)Cn1c(=O)n(CCCCCC(=O)NCc2ccc(C)cc2)c(=O)c2sccc21,-32,·,·,·,·,·
NC(=O)CCCn1c(C(=O)c2cc(Cl)c(N)c(Cl)c2)c2ccc([N+](=O)[O-])cc2[n+]1[O-],-13,11µM*,9.3µM*,·,·,?
CCC(=O)NCCc1c[nH]c2ccccc12,72,12%,33%,-17,2,8%
Clc1ncnc2scc(-c3ccccc3)c12,13,3%,?,-14,-2,?
CCCCn1c(=N)n(CC(O)c2ccccc2)c2ccccc21 (stereo not drawn),?,?,13µM*,-14,-1,2.1µM*
Cc1noc2ncnc(Sc3ccccc3Cl)c12,-79*,?,·,-26,-2,36%
CCN(CCCNC(=O)CC(C(=O)N1CCc2ccccc21)n1ccnc1)c1cccc(C)c1 (stereo not drawn),-11,-4%,?,-9,-2,10µM*
Cc1ccccc1CSCCNC(=O)Nc1ccccc1,-22,4%,-8%,24,15*,?
COc1ccc(Br)c(C(=O)Nn2c(C)nc3ccccc3c2=O)c1,-6,3%,40%,-2,-4,1%
CCOC(=O)c1[nH]c(C)c(C(=O)N2CCN(c3ccccc3OC)CC2)c1C,43,10%,2%,-5,1,-22%
Cc1ccc(OC(C)C(=O)Nc2cc(C)on2)cc1 (stereo not drawn),13,16%,4.7µM*,-11,9,15%
COc1ccc(C(=O)O)cc1S(=O)(=O)NCc1ccncc1,36,?,·,·,·,·
CC(C)=NN/C(N)=N/C(=S)Nc1ccc(C)cc1,-3,-2%,29%,20,-2,25%
CCNC(=O)O/N=C(\C)c1sc(-c2ccc(Cl)cc2)nc1C,170,10µM*,244%,114*,52*,180%
O=C1C(Cl)=C(N2CCCCCC2)C(=O)N1c1ccc(Cl)cc1,?,4%,142%,18,12*,?

# Assay outcomes as filed in PubChem BioAssay.
